G9a block: inhibitors of human histone lysine methyltransferase G9a; Potency, µM (top dose mostly 102 µM), for the others: at the highest dose activity, negative = inhibition, actives largely listed as inhibitors; hit rate 8.8% among 350,000; Q96KQ7; G9a H3K9 monomethylation, AlphaScreen, 2 h; also: potency is read from the fitted curve at half-maximal effect; % is scaled to controls: 0 for no effect and ±100 for the full control effect; nearly all actives have a fitted effect of over 75% in size
Target sequence (Q96KQ7 913-1193 limits assumed): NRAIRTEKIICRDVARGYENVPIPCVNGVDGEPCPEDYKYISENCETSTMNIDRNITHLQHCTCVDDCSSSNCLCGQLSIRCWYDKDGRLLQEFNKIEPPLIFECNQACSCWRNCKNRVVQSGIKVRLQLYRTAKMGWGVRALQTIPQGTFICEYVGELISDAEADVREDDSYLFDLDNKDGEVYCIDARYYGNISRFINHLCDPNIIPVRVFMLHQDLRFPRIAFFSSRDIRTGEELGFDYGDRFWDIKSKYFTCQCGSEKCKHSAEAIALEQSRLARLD
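AlphaScreen read-out: biotin-H3K9 peptide (500 nM) methylation by 20 nM enzyme with 20 uM SAM, 2 h at room temperature after 15 min compound preincubation; anti-monomethyl H3K9 antibody plus donor/acceptor beads, 10 min dark.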
CtBP-E1A blk: CtBP/E1A binding inhibition. AlphaScreen GST-E1A/His-CtBP binding, 1536-well; active compounds read low. activity change, % (concentration not given with the values). hit rate 0.49% among 340,000. AID 651724; in the data active = activity change below about -65%; inconclusive = mostly about -30% to -63%; also: % is scaled to controls: 0 for no effect and ±100 for the full control effect
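AlphaScreen with 125 nM GST-E1A and 125 nM His-CtBP (5X stocks) in Tris pH 8.0, 300 mM NaCl, BSA, Tween 20, TCEP. Compounds preincubated 2 h at 37 deg C, then glutathione donor/nickel acceptor beads added for 1 h at 37 deg C in dark.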
HP1b chromo inh: inhibitors of HP1-beta chromodomain binding to methylated histone tails | AlphaScreen HP1-beta / biotin-H3K9me3 peptide binding | Potency, µM (series often up to 114 µM), without a hit: at the highest dose activity change, negative = inhibition, usual class: inhibitors | hit rate 0.56% among 390,000; also: potency is read from the fitted curve at half-maximal effect; nearly all actives have a fitted effect of over 70% in size
Target sequence (P83916 whole entry, looked up): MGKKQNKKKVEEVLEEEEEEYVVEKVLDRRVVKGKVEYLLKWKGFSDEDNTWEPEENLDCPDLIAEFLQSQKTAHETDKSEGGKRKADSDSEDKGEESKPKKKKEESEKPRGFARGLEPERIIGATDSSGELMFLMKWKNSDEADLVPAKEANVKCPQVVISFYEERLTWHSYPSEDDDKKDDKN
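HP1-beta protein (50 nM final) preincubated 30 min at room temperature with biotinylated H3(1-18)K9me3 peptide (50 nM) in PBS pH 7.4, 0.01% Tween-20, then compound added for 30 min. AlphaScreen streptavidin donor/nickel chelate acceptor beads (10 ug/mL final), 30 min dark, luminescence read.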
JMJD2A Tudor: inhibitors of human JMJD2A Tudor domain; AID 504339; AlphaScreen JMJD2A-Tudor / H3K4me3 peptide binding; hit rate 4.4% among 390,000; O75164; Potency, µM (highest dose often 114 µM), inactives show top-dose activity change, negative = inhibition, most hits filed as inhibitors; also: potency is read from the fitted curve at half-maximal effect; % is scaled to controls: 0 for no effect and ±100 for the full control effect; nearly all actives have a fitted effect of over 50% in size
BAZ2B inh: inhibitors of human BAZ2B bromodomain. hit rate 4.4% among 360,000. Potency, µM (series often up to 114 µM), inactives show top-dose activity change, negative = inhibition, hits mostly inhibitors. AlphaScreen BAZ2B-H3K14Ac peptide displacement; also: potency is read from the fitted curve at half-maximal effect; % is scaled to controls: 0 for no effect and ±100 for the full control effect; nearly all actives have a fitted effect of over 60% in size
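Inhibition is scored as reduced AlphaScreen emission. The BAZ2B/b-H3(5-23)K14Ac complex (50 nM each) in PBS pH 7.4, 0.01% Tween-20 meets compound (up to 110 uM) for 30 min at RT before bead addition.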
Six1-Eya2 blk: Six1/Eya2 interaction inhibition | AlphaScreen GST-Six1/His-Eya2 binding, biochemical; active compounds read low | activity change, % (no concentration beside the values) | hit rate 0.56% among 360,000 | Q15475+O00167; in the data active = activity change below about -65%; inconclusive = mostly about -30% to -63%; also: % is scaled to controls: 0 for no effect and ±100 for the full control effect
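AlphaScreen luminescence read after one hour at 37 °C in darkness. Pin-transferred compounds met GST-Six1 and His-Eya2 protein (5X stock 250 nM/500 nM) plus glutathione donor and Ni-chelate acceptor beads (5X, 50 ug/mL).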
Active calls of the source: *; ? = inconclusive; nt = no result shown; [ ] = another dose, or the depositor's remark. Compounds with a hit are over-represented: about 10% of the library has one in this group of screens. Unless noted, calls follow the shape of the dose curve; as a rule, active = well fitted inhibition curve with a large enough effect; inconclusive = small, poorly fitted or top-dose-only effect; inactive = no such curve, though single readings can be large or run the other way.

SMILES	G9a block	CtBP-E1A blk	HP1b chromo inh	JMJD2A Tudor	BAZ2B inh	Six1-Eya2 blk
COc1cc(OC)c(OC)cc1/C=C/c1nc2cc3ccccc3cc2c(=O)n1-c1ccccc1Br	?	nt	12%	?	-38%	nt
O=C(O)c1cccc(N/N=C/c2ccc(OC(F)(F)F)cc2)c1	14µM*	-1	4%	?	?	-5
COc1ccc(-c2[nH]c(-c3ccccc3)nc2SCC(=O)Nc2nccs2)cc1	11µM*	-26	-4%	?	?	-3
Cc1nnc(SCc2cc(=O)n3c(C)cccc3n2)s1	-2%[59 µM]	nt	27%[57 µM]	12%	6%	nt
CCOC(=O)COc1ccc(/C=C/[N+](=O)[O-])c(OCC(=O)OCC)c1	71µM*	1	12%	-5%	-24%	-1
O=C(CSc1nc(-c2ccccc2)nc2c1Cc1ccccc1O2)Nc1ccc(C(=O)O)cc1	-4%	-5	32µM*	10µM*	13µM*	-81*
COc1ccc(-c2cc(C(F)(F)F)n3nc(C(=O)O)cc3n2)cc1OC	15%[59 µM]	?	21%	-16%	?	-70*
Cc1ccc(-n2nc3c(c2NC(=O)c2cc4ccccc4o2)CS(=O)(=O)C3)cc1	37%	-2	10%	-20%	-4%	1
CC(=O)c1cccc(NC(=O)CCCSc2nc(-c3ccco3)cc(C(F)(F)F)n2)c1	13%[59 µM]	nt	25%	7%	5%	nt
Cc1ccc(NC(=O)c2ccccc2)cc1C	-13%[2.33 µM]	9	23%	-9%	8%	2
CCN(CC)C(=O)c1sc2c(c1C)c(=O)n(-c1ccccc1)c(=O)n2CC(=O)Nc1ccc(C)cc1C	11%[59 µM]	nt	51%	-10%	-3%	nt
CC(C)Cn1c(SCC(=O)c2ccc(Cl)s2)nnc1-c1ccco1	?	-3	-3%	?	?	-3
CCN1CCN(C(=O)Nc2cccc3ccccc23)CC1	40µM*	1	21%	-1%	?	-1
O=[N+]([O-])c1cccc(NC(=S)N2CCCC2)c1	nt	0	50%	-9%	-13%	4
CCOc1ccc(S(=O)(=O)N(CC(=O)NCCSc2ccccc2)c2ccccc2)cc1	-27%[59 µM]	nt	18%	-1%	3%	nt
N#CCOc1ccc2oc(-c3ccco3)cc(=O)c2c1	-42%	nt	nt	nt	1%	nt
CCc1c(-c2ccccc2OC)ncn1Cc1cccc(-c2ccccc2)c1	nt	-1	nt	nt	nt	-19
Cc1ccc(OCc2ccc(C(=O)NCc3cccnc3)cc2)cc1C	7%[59 µM]	10	19%	-30%	-21%	0
COc1cc(CNc2nnnn2C)ccc1OCc1c(F)cccc1Cl	nt	-7	30%	-11%	-7%	3
Cc1cc(OCCCSc2nc(-c3ccc(C(C)(C)C)cc3)nc3cc(=O)[nH]n23)ccc1Cl	-1%[59 µM]	nt	?	32µM*	28µM*	nt
CC1CCC/C(=N/NC(=O)c2ccccc2-n2cccc2)C1 (centres undefined)	1%[59 µM]	0	6%	-28%	-7%	3
Cn1c2ccccc2c(=O)c2c(=O)n(Cc3ccco3)c(-c3ccc(C(C)(C)C)cc3)nc21	-46%	nt	nt	nt	-11%	nt
COC(=O)[C@@]1(C)[C@H]2C(=O)N(C)C(=O)[C@H]2[C@H]2CN(C)C(=NC3CCCCC3)N21	nt	7	37%	-6%	nt	14
O=C(COC(=O)c1ccc(-c2ccc([N+](=O)[O-])cc2)o1)NC(=O)NC1CCCCC1	40µM*	-24	-11%	-31%	-6%	-24
O=C(Nc1ccc(N2CCOCC2)c(C(=O)O)c1)c1ccco1	56µM*	nt	nt	nt	-1%	nt
SMILES	G9a block	CtBP-E1A blk	HP1b chromo inh	JMJD2A Tudor	BAZ2B inh	Six1-Eya2 blk
Cc1ccc(CSc2nc3c(c(=O)[nH]2)C(c2cccc(F)c2F)CC(=O)N3)cc1 (centres undefined)	-1%[59 µM]	nt	37%	-12%	-13%	nt
CCCCC1(C)Cc2ccccc2C(=S)N1 (centres undefined)	-3%[59 µM]	-16	2%	-31%	4%	-25
COc1ccc(C2c3c(-c4ccccc4)n[nH]c3C(=O)N2c2ccc(C(=O)O)cc2)c(OC)c1 (centres undefined)	1%[59 µM]	nt	28%	-8%	nt	nt
COc1ccc(NC(=O)C[C@H]2C(=O)N(c3ccccc3)C[C@@H]2CSC)cc1	nt	-1	nt	nt	nt	-4
COc1cc(C(=O)NC(=S)N2CCN(C)CC2)cc(OC)c1OC	nt	5	4%[57 µM]	-3%	nt	-2
N#Cc1ccccc1NC(=O)CSc1ccc([N+](=O)[O-])cn1	50µM*	-8	9%	-1%	1%	1
O=c1[nH]c2ccc(S(=O)(=O)Nc3cc(Cl)ccc3O)cc2o1	3.2µM*	nt	-4%	?	40µM*	nt
O=C(NC(Cc1ccccc1)C(=O)NC(Cc1ccccc1)C(=O)O)c1ccccc1 (centres undefined)	28µM*	0	12%	-5%[57.1 µM]	?	2
COc1ccc(C(O)c2ncc(-c3ccccc3)[nH]2)c(OC)c1 (centres undefined)	nt	2	nt	nt	nt	-4
N#Cc1ccc(C[C@H](C(=O)O)N2C(=O)c3ccc(C(=O)O)cc3C2=O)cc1	-5%[12.7 µM]	nt	nt	-27%	-5%	nt
O=C(NCCc1c[nH]c2ccccc12)[C@@H]1C[C@H]1[C@@H](NP(=O)(c1ccccc1)c1ccccc1)c1ccccc1	79µM*	nt	nt	nt	?	nt
Cc1ccc(N2C(=O)CC(NCC3CCCO3)C2=O)cc1 (centres undefined)	-28%	8	52%	-7%	-15%	3
COc1ccc(CNC(=O)c2ccccc2SCC(=O)N2CCCC2)cc1OC	45µM*	-6	25%	-10%	-5%	9
CC(C)N(C(=O)CSc1nnc(C2CC2)n1C1CC1)c1ccccc1	50µM*	-1	13%	-11%	-8%	5
CCCCCC(/C=N/Nc1ccc(S(=O)(=O)N2CCOCC2)cc1[N+](=O)[O-])=C\c1ccccc1	11µM*	-6	?	?	?	-10
Cc1cnc(NC(=O)c2cccc(S(=O)(=O)N3CCOCC3)c2)s1	7.1µM*	-4	42%	-3%	-5%	-2
COc1ccc(CNC(=O)c2ccc(N3CCCC3)c(NC(=O)NCc3ccc(F)cc3)c2)cc1	?	nt	3%	?	-24%	nt
COc1ccc(CNC(=O)C2=CCN(S(=O)(=O)c3ccc(C)cc3)CC2)cc1	45µM*	-2	24%	-8%	5%	-2
O=C(/C(N=Nc1cccc(C(F)(F)F)c1)=C(/O)c1cccs1)C(F)(F)F	20µM*	-14	?	50µM*	?	?

Screening results: PubChem, National Center for Advancing Translational Sciences (NCATS)
